Bioassay records (PubChem BioAssay)
Pf growth 48h: inhibits P. falciparum growth in the first generation, 48 h; P. falciparum luciferase growth in erythrocytes, 48 h; Potency, µM (titrated, usually from 28.7 µM), without a hit: at the top dose activity change, negative = inhibition, hits mostly inhibitors; AID 504832; hit rate 5.9% among 310,000; also: potency is read from the fitted curve at half-maximal effect; % is scaled to controls: 0 for no effect and ±100 for the full control effect
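Cell-based growth assay: transgenic P. falciparum expressing firefly luciferase, cultured in red cells within RPMI 1640 containing 0.5% w/v Albumax, 24 mM bicarbonate and gentamycin. A drop in luciferase activity indicates inhibition.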
HCV inhibitor: blocks hepatitis C virus; Potency, µM (highest dose often 41.8 µM), inactives show at the highest dose activity change, negative = inhibition, hits mostly inhibitors; Huh7.5.1 HCVcc-Cre infection, luciferase reporter, 44 h; hit rate 3.4% among 340,000; also: potency is read from the fitted curve at half-maximal effect; % is scaled to controls: 0 for no effect and ±100 for the full control effect
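Infectious HCV cell culture screen: compound-treated cells (1,000/well, pre-plated 4 h) are infected with HCVcc-Cre at roughly 0.5 moi and grown 44 h. Infection is quantified by luciferase signal after 15 min substrate incubation at room temperature.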
Shiga toxin inh: blocks Shiga toxin action in Vero cells; Vero cells, Shiga toxin protein synthesis inhibition reporter; inhibition, % at 38.7 µM; hit rate 9.2% among 290,000; AID 2315; in the data active = inhibition mostly above about 28%, no sharp cut-off; inactive = mostly below about 43%; also: 0% is about no effect
AMA1-RON2 inh: disrupts binding of P. falciparum AMA1 to RON2. AlphaScreen AMA1-biotinylated RON2 peptide binding. Potency, µM (titrated, usually from 58.2 µM), for inactives: top-dose activity change, negative = inhibition, most hits filed as inhibitors. hit rate 0.2% among 360,000. AID 720542;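 also: potency is read from the fitted curve at half-maximal effect; 0% = vehicle wells and -100% = peptide control; nearly all actives have a fitted effect of over 45% in size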
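AMA1 (3D7) with his tag at 25 nM final met compounds first, then biotinylated RON2 peptide at 25 nM; detection used donor plus acceptor beads, 10 µg/mL apiece, read by AlphaScreen after 30 min at room temperature.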
Pf growth 96h: P. falciparum growth inhibition at 96 hour, primary screen for plastid delayed-death inhibitors; P. falciparum luciferase reporter growth, 96 h; hit rate 6.9% among 320,000; Potency, µM (series often up to 28.7 µM), inactives show at the highest dose activity change, negative = inhibition, usual class: inhibitors; AID 504834; also: potency is read from the fitted curve at half-maximal effect; % is scaled to controls: 0 for no effect and ±100 for the full control effect
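P. falciparum expressing integrated firefly luciferase grown in erythrocytes (2% hematocrit, 0.05% parasitemia final) with compounds for 96 hours at 37 C, 5% CO2. Growth inhibition read as loss of luminescence after adding luciferase detection reagent.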
Cycloheximide cs: counter-screen hit for Shiga toxin inhibitors, cycloheximide | cell reporter, cycloheximide protein synthesis inhibition counterscreen | max response, % | hit rate 12% among 300,000; in the data active = max response mostly above about 13%, no sharp cut-off; inactive = mostly below about 14%; also: read at 38.3 µM for the half of the compounds with a filed dose; 0% is about no effect
An asterisk follows results filed as active; i = inactive; ? = inconclusive; / = no result given; [ ] = another dose, or the depositor's remark. An excerpt weighted towards active compounds, which were near 21% of everything screened. Unless noted, calls follow the shape of the dose curve; as a rule, active = well fitted curve in the direction sought with a large enough effect; inconclusive = small, poorly fitted or top-dose-only effect, or another doubt; inactive = no such curve, though single readings can be large; an effect the other way counts as inactive or inconclusive.

SMILES	Pf growth 48h	HCV inhibitor	Shiga toxin inh	AMA1-RON2 inh	Pf growth 96h	Cycloheximide cs
O=C(c1cn(-c2ccccc2)nc1-c1ccc(F)cc1)N1CCOCC1	-3.5%	-15.8%	23.4	-9.5%	10.5%	15.7
O=C1COc2ccc(C(=O)COC(=O)Cc3ccc(F)cc3)cc2N1	0.3%	19.3%	/	-3.0%	10.6%	/
COC(=O)c1ccccc1NC(=O)CN1C(=O)C2CCCN2c2ncc(Cl)cc21 (configuration not stated)	2.94µM*	-14.4%	7.5	/	-15.1%	-1.5
COc1cc(NC(=O)CSc2nnc(NC(C)C)s2)cc(OC)c1OC	?	-10.2%	-6.6	-6.2%	-27.2%	-2.2
CCCCn1c(Cn2nc(C(=O)O)c3ccccc3c2=O)nc2cc(S(N)(=O)=O)ccc21	39.3%	-5.4%	18.9	7.8%	28.4%	-5.3
CN(C[C@H](Cc1ccccc1)N(C[C@H](Cc1ccccc1)N(CCc1cc(C(F)(F)F)cc(C(F)(F)F)c1)N=O)N=O)N=O	?	12.8%	-31.6	-5.4%	4.15µM*	-1.2
CN(Cc1ccccc1)C(=O)c1csc([C@H]2C[C@H](O)[C@@H](CO)O2)n1	/	/	/	-0.2%	/	/
Cc1noc(C)c1S(=O)(=O)N1Cc2ccccc2CC1C(=O)N(C)C (configuration not stated)	4.3%	-11.2%	2.1	2.0%	22.4%	7.7
Cc1ccc(S(=O)(=O)NCc2ccc(C(=O)N3CCN(c4ccccn4)CC3)cc2)cc1	?	?	-8.5	9.4%	?	-4.6
COc1ccc(C(=O)N/N=C(\C)c2ccccn2)cc1OC	?	?	41.7*	-15.0%	50.8%	21.8*
CC1CCN(CC(=O)Nc2ccccc2-c2ccccc2)CC1	?	35.5µM*	0.8	3.3%	?	-3.5
COc1ccc(Cc2nc3ccc(C(=O)NCCn4cccn4)cc3o2)cc1	-21.5%	/	5.4	-1.7%	5.1%	2.1
COc1ccc(C2N(C(=O)c3ccccc3)CCN2C(=O)c2ccc(C)cc2)cc1 (configuration not stated)	/	25.0%	-5.0	-16.0%	?	-5.0
CC1CCc2c(N3CCC(O)CC3)c(F)cc3c(=O)c(C(=O)O)cn1c23 (configuration not stated)	14.7µM*	9.3%	/	36.2%	6.01µM*	/
COc1cccc(CNC(=O)[C@@H]2CCCN2C(=O)[C@H]2CCCCN2S(=O)(=O)c2ccc(OC)c(C)c2)c1	/	/	/	-2.3%	/	/
COc1ccc(-c2n[nH]c(C)c2-c2ccc(Cl)cc2)c(O)c1	8.28µM*	?	-11.5	83.8%	10.4µM*	0.7
CCCN(CCC)C(C(=O)Nc1cccc(OC)c1)c1ccccc1 (configuration not stated)	?	?	49.2	-11.7%	13.1µM*	-0.7
CN1CCN(C2=C(Cl)C(=O)N(CCc3ccccc3)C2=O)CC1	52.1%	?	39.8*	-3.5%	-92.2%	48.3*
Cc1[nH]c2ccccc2c(=O)c1CN(C)Cc1ccccc1	-7.5%	11.3%	49.1	8.2%	?	26.7*
O=C(COC(=O)CNC(=O)c1ccc(Cl)c([N+](=O)[O-])c1)NC(=O)CN1CCCC1=O	-26.7%	14.5%	/	-8.2%	27.8%	/
CC1CCN(c2ccc(NC(=O)c3ccc([N+](=O)[O-])o3)cc2)CC1	?	?	/	?	-6.1%	/
O=C(Oc1ccc2ccc(OC(=O)N3CCCCCC3)cc2c1)N1CCCCCC1	51.7%	?	39.8*	-1.6%	?	22.5*
CCN1CCN(c2ccc(S(=O)(=O)N3CCOCC3)cc2NC(=O)C(C)Oc2ccc(Cl)cc2)CC1 (configuration not stated)	11.7µM*	1.7%	/	-8.2%	?	/
O=C(OC1CC2CC1[C@H]1CCCCN1C2=O)N1CCN(S(=O)(=O)c2ccccc2)CC1 (some centres not stated)	/	/	/	4.6%	/	/
O=C(O)c1ccc(C2Nc3ccccc3C(=O)N2Cc2ccccc2)cc1 (configuration not stated)	?	-19.4%	-5.0	-9.3%	?	4.1
SMILES	Pf growth 48h	HCV inhibitor	Shiga toxin inh	AMA1-RON2 inh	Pf growth 96h	Cycloheximide cs
O=C(/C=C/c1ccc(OCCCF)cc1)Nc1ccnc(-c2cccnc2)n1	10.4µM*	?	-5.9	-13.2%	?	7.2
CNCCCC12CCC(c3ccccc31)c1ccccc12	11.7µM*	?	-12.3	-1.8%	?	-5.3
O=C(CSc1ccsc1[N+](=O)[O-])NCCc1ccc(Cl)cc1	4.5%	-3.8%	-1.3	-1.4%	12.6%	-1.5
COc1cccc(C(=O)OCC(=O)c2c[nH]c3ccccc23)c1O	35.1%	-18.3%	92.6*	-4.6%	30.4%	33.5*
COc1ccc(NC(=O)/C(C#N)=C\c2ccc(-c3cccc(C(=O)O)c3C)o2)cc1	?	-0.8%	35.3*	-1.7%	?	20.9*
COc1ccc(OCC(=O)NCCC2=CCCCC2)c([N+](=O)[O-])c1	-19.6%	-29.9%	-5.3	-10.8%	6.0%	5.5
CCOc1cc(CNCCO)c(Cl)cc1OCC(=O)NCCc1ccccc1	?	?	-12.5	-14.9%	9.2%	1.1
Cn1cc(Br)c(C(=O)Nc2nccs2)n1	69.0%	7.1%	42.9*	30.6%	31.2%	26.8*
CC(C)NC(=O)CN1CCN(Cc2nc(C(c3ccccc3)c3ccccc3)no2)CC1	9.28µM*	14.1%	7.5	-5.2%	-25.6%	6.2
COc1ccc(CNCc2ccc(C(F)(F)F)cc2)cc1OC	14.4%	?	-4.7	-26.6%	?	-2.9
COc1cccc(N2CCN(C(=O)c3cc(-c4ccc(F)cc4)[nH]c3C)CC2)c1	?	-45.3%	24.4	-14.8%	23.4%	2.7
Nn1c(SCC(=O)Nc2ccccc2F)nnc1C1CCCCC1	23.9%	16.5%	6.7	4.3%	22.5%	-1.3
CCOC(=O)[C@]12CCCC=C1N(Cc1ccco1)C(=O)[C@H](CC(=O)NCCc1ccccc1OC)C2	/	/	/	-3.6%	/	/
Cc1cccc(NC(=O)Nc2cccc(C#N)c2)n1	35.8%	?	21.5	-3.6%	?	35.6*
CN(C)c1ccc(P(=O)(OC2CCCCC2)C(O)c2cccnc2)cc1 (configuration not stated)	-10.8%	-0.2%	-7.2	-2.8%	-21.6%	-2.5
Cc1cccc(N2CCN(C3=NC(=O)C(Cc4ccccc4)S3)CC2)c1 (configuration not stated)	-14.0%	-9.2%	-8.3	0.8%[2.32 µM]	11.7µM*	-1.2
CN(C)c1ccc2c(c1)C(=NO)c1ccccc1-2	/	?	/	25.1µM*	/	/
O=C(CSc1nnc(Nc2ccccc2)s1)NCC1CCCO1 (configuration not stated)	-13.3%	7.8%	/	-5.4%	?	/
